# ± gives the standard deviation.
# System: EfPiwi piRISC loaded with L1MC piRNA (26 nt)
# Test: pre-steady-state target cleavage rate (min^-1); auxiliary factor: 500 nM Ephydatia muelleri Gtsf1; guide: L1MC piRNA 5'p-UAACUAAAUACUAUGCAAGCUGUAGG; MIWI and MILI are mouse PIWI proteins and EfPiwi is from a freshwater sponge; tags in brackets are library labels; higher = faster piRNA-guided slicing of the target
# Procedure, shortened: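 A transcribed, DNA-blocked target RNA library (0.1 nM) and 1 nM active affinity-purified piRISC bearing one synthetic guide were incubated in HEPES–potassium acetate buffer at 33 °C for 0–8 or 0–960 min, either with or without 500 nM GTSF1 partner protein. Uncleaved targets were sequenced, normalised to depth and to weakly complementary targets, and pooled over three trials, with k3 capped at 0.0001 min^-1. The pre-steady-state cleavage rate was derived with a burst-and-steady-state fit.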
row,Sequence,pre-steady-state target cleavage rate
1,UCCUGCUACAGCUUGCUUAGUAUUUUCAAA,0.00321 ± 0.003
2,UCCUGGAUGUCGAACGUUACAAUUUAGUUA,< 0.0001
3,UCCUGGAUGUGCUUGCAUAGUAUUUUGUUA,0.00341 ± 0.0026
4,UCCUGGAUGUCGAACCAUAGCUAUUUAGUUA,< 0.0001
5,UCCUGGAUCAGCUUGCGUAGUAUUUAGUUA,0.0111 ± 0.0032
6,UCCUGGAUCAGCUUCCAUAGUAUUUAGUUA,0.00321 ± 0.0017
7,UCCUGCUACAGCUAGCAUAGUAUUUAGUAA,0.00623 ± 0.002
8,UCCUCCUACAGCUUGCAUUGUAUUUAGUAA,0.00648 ± 0.0029
9,UCCUGGUUCAGCUUGCAUAGUAUAUAGUUA,0.00607 ± 0.0027
10,UCCUGGAUCUGCUUGCAUAGUAUUUAGUUA,0.116 ± 0.023
11,UCCUGGUACAGCUUCGAUAGUAUUUACAAA,0.00595 ± 0.0049
12,UCCUGGUACAGCAUGCAAAGUAUUUAGUUA,0.00646 ± 0.0023
13,UCCUGGAUGUCGAACGUAAGUAUUUAGUGA,< 0.0001
14,UCCUGGAUGAGCUAGCAUAGUAUUUAGAAA,0.00297 ± 0.0019
15,UCCUGGUACAGCAUGCAUAGUUUUUAGUUA,0.0046 ± 0.0027
16,UCCUGGAUGAGCUUCCAUAGUAUUUAGAAA,0.00248 ± 0.0019
17,UCCUGCAUCAGCUUGCAUAGUAUUUUCAAA,0.00236 ± 0.0016
18,UCCUCCUACAGCUUGCAUAGUAGUUAGUUA,0.00786 ± 0.0026
19,UCCUGGAUGUCGAACCAUAGAUAUUAGUUA,< 0.0001
20,UCCUGGAACAGCAUGCAUAGUAUUAAGUUA,0.00499 ± 0.0017

row,Sequence,pre-steady-state target cleavage rate
1,UCCUGGAUGAGCUUGCGAUAGUAUUUAGUUA,0.00307 ± 0.0022
2,UCCUGGAUCAGCUUGCAUAGUAAUUAGUUA,0.0264 ± 0.0082
3,UCCUGGAUGUCGAACGAUAGUAUUAUAGUUA,< 0.0001
4,UCCUCCUACAGCAUGGAUAGUAUUUAGUUA,0.096 ± 0.023
5,UCCUGCUACAGCUUGCAUAGUAUUGUAGUUA,0.00279 ± 0.0016
6,UCCUGGAUGUCGAACGUUAGUAUGUUAGUUA,< 0.0001
7,UCCUGGAUGUGCUUGCAUAGUAUUUAGUAUA,0.00507 ± 0.0027
8,UCCUCCUAGAGCUAGCAUAGUAUUUAGUUA,0.0136 ± 0.0043
9,UCCUGGUACUGCUUGCUUAGUAUUUAGUUA,0.00909 ± 0.0033
10,UCCUCCUACAGGUAGCAUAGUAUUUAGUUA,0.0265 ± 0.006
11,UCCUGCUACAGCUUGCAUAGUAUUAUCUAA,0.00395 ± 0.0027
12,UCCUCCUACAGCUUGCAUAGGUAUUUAGUUA,0.0036 ± 0.0026
13,UCCUGGUACAGCUUGCAUAGUAUAUUCAAA,0.00341 ± 0.0028
14,UCCUCCUACACCUUGCAUUGUAUUUAGUUA,0.0139 ± 0.0056
15,UCCUGCUACAGCUUGCAUAGUUAUUAGAAA,0.00309 ± 0.0025
16,UCCUGGAUGUGCUUGCAUAGUUUUUAGUUA,0.00538 ± 0.0024
17,UCCUGGAUGUCGAACGUAUGUUAUUUAGUUA,< 0.0001
18,UCCUGGAUCAGCAUGCAUAGUAUUUAGUAA,0.00497 ± 0.0029
19,UCCUGGAUGUCGUUGGUAAGUAUUUAGUUA,< 0.0001
20,UCCUGGAUGUCGAACGAUACUAUUUUGUUA,< 0.0001
